Structures can show the parent of a compound that is named as a salt. ± gives the standard deviation of the averaged measurements.
tested on: mESC LDLR-Dup GFP reporter (SpCas9 MH-deletion repair); experiment: fraction of GFP+ cells relative to DMSO control (fold change); higher = more MH-deletion repair to in-frame LDLR (or more editing); details: 2 µM; 7 days post-transfection

Structure (SMILES) | fraction of GFP+ cells
C[C@H](Oc1cc(-c2cnn(C3CCNCC3)c2)cnc1N)c1c(Cl)ccc(F)c1Cl [(S)-crizotinib] | 0.94 ± 0.18
CC(=O)NCC(=O)N1[C@@H]2CC[C@H]1c1ccc(Nc3ncc(C(F)(F)F)c(NC4CCC4)n3)cc12 | 1.27 ± 0.73
Cc1cc(O)c2c(c1)C(=O)c1cc(O)cc(O)c1C2=O [Emodin] | 1.12 ± 0.16
NC(=O)c1cc(F)cc2c1C(=O)N(C1CCN(C3CCC(F)(F)CC3)CC1)C2 | 0.792 ± 0.12
O=c1[nH]c(C2CCCN2)nc2c1oc1ccc(Cl)cc12 (stereo not given) | 1.11 ± 0.15
Cc1nc(N)sc1-c1ccnc(Nc2ccc(N3CCOCC3)cc2)n1 | 0.334 ± 0.28
COc1c(N2C[C@@H]3CCCN[C@@H]3C2)c(F)cc2c(=O)c(C(=O)O)cn(C3CC3)c12 [Moxifloxacin HCl] | 0.624 ± 0.29
CC(C)NC(=O)COc1cccc(-c2nc(Nc3ccc4[nH]ncc4c3)c3ccccc3n2)c1 | 1.21 ± 1.4
CO[C@@H]1[C@@H](OC(N)=O)[C@@H](O)[C@H](Oc2ccc3c(O)c(NC(=O)c4ccc(O)c(CC=C(C)C)c4)c(=O)oc3c2C)OC1(C)C [Novobiocin Sodium] | 1.09 ± 0.072
CN(N=O)C(=O)NC1C(O)OC(CO)C(O)C1O (stereo not given) [Streptozotocin (STZ)] | 2.1 ± 0.29
O=c1c(O)c(-c2ccc(O)c(O)c2)oc2cc(O)cc(O)c12 [Quercetin] | 1.4 ± 0.93
O=C(Nc1ccc(O)c(C(=O)O)c1)c1cccc(NC(=O)c2ccco2)c1 | 1.66 ± 0.41
CC(C)(Oc1ccc(C(=O)c2ccc(Cl)cc2)cc1)C(=O)O [Fenofibric acid] | 2.08 ± 0.55
NC(=O)c1ccccc1 [Benzamide] | 1.01 ± 0.07
CC1=C(/C=C/C(C)=C/C=C/C(C)=C/C(=O)O)C(C)(C)CCC1 [Tretinoin] | 0.923 ± 0.026
O=NN(CCCl)C(=O)NCCCl [Carmustine] | 1 ± 0.078
O=CN1CC/C(=C/c2ccc3c(c2)OCO3)C1=O | 0.833 ± 0.28
Cc1cn([C@H]2O[C@@H](CO)[C@H](O)[C@H]2F)c(=O)[nH]c1=O [Clevudine] | 0.898 ± 0.28
O=C(Nc1ccccc1-c1cn2c(CN3CC[C@@H](O)C3)csc2n1)c1ccc2ccccc2c1 | 1.45 ± 0.4
Cn1nnc2c(C(N)=O)ncn2c1=O [Temozolomide] | 0.998 ± 0.33

Structure (SMILES) | fraction of GFP+ cells
C=CC(=O)N1C/C(=C\c2ccc([N+](=O)[O-])cc2)C(=O)/C(=C/c2ccc([N+](=O)[O-])cc2)C1 | 0.723 ± 0.13
O=c1c(-c2ccc(O)cc2)coc2cc(O)ccc12 [Daidzein] | 0.115 ± 0.039
O=C(NC(NC(=S)Nc1ccc(F)c([N+](=O)[O-])c1)C(Cl)(Cl)Cl)C(c1ccccc1)c1ccccc1 (stereo not given) | 0.561 ± 0.13
Cc1nc(=O)c2cc(CN(C)c3ccc(C(=O)N[C@@H](CCC(=O)O)C(=O)O)s3)ccc2[nH]1 [Raltitrexed] | 2.3 ± 1
NS(=O)(=O)C#Cc1ccccc1 | 1.11 ± 0.052
O=[N+]([O-])c1ccc(Nc2ccccc2-c2ccccc2)c2nonc12 | 0.854 ± 0.23
COc1cc2c(c(OC)c1OC)-c1c(cc3c(c1OC)OCO3)CC(C)C(C)C2 (stereo not given) [Schisandrin B (Sch B)] | 1.02 ± 0.2
CC(C)(C)OC(=O)Nc1ccc(-c2cc(C(=O)NCCCCCCC(=O)NO)no2)cc1 | 0.902 ± 0.059
Nc1[nH]cnc2ncnc1-2 [Adenine] | 0.896 ± 0.31
CC(ONC(=O)c1cc(C(F)(F)F)cc(C(F)(F)F)c1)C(=O)Nc1ccc(Cl)cc1 (stereo not given) | 0.994 ± 0.12
Nc1nc(Nc2ccc(S(N)(=O)=O)cc2)nn1C(=O)c1c(F)cccc1F | 1 ± 0.15
Nc1nc(N)c(N=O)c(OCC2CCCCC2)n1 | 0.999 ± 0.11
CCN(CC)CCCC(C)Nc1ccnc2cc(Cl)ccc12 (stereo not given) [Chloroquine Phosphate] | 0.703 ± 0.14
C[C@@H](N)[C@H]1CC[C@H](C(=O)Nc2ccncc2)CC1 | 1.31 ± 0.91
C[C@@H](CN1CC(=O)NC(=O)C1)N1CC(=O)NC(=O)C1 [Dexrazoxane HCl (ICRF-187, ADR-529)] | 1.05 ± 0.24
CCCC(CCC)C(=O)O [Valproic acid sodium salt (Sodium valproate)] | 0.849 ± 0.18
CCn1cc(-c2ccnc3[nH]c(-c4cccc(CN(C)C)c4)cc23)c(-c2ccc(NC(=O)N(C)C)cc2)n1 | 0.251 ± 0.13
Cn1cc(-c2cnn3c(N)c(Br)c([C@@H]4CCCNC4)nc23)cn1 | 0.689 ± 0.069
N=C1NC(=O)/C(=C/c2ccc(O)cc2)S1 [Mirin] | 0.862 ± 0.2
CS(=O)(=O)c1ccc(-c2nnc(/C=C/c3nnc(-c4ccc(C#N)cc4)o3)n2-c2ccccc2Cl)nc1 | 0.816 ± 0.089
